# Data from PubChem BioAssay.
# Several values for one entry are separate records, joined by “and”; a condition that tells them apart may be missing. Equal values may be shown once. Activity calls are given as the source filed them.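 Rule for the calls, unless noted: active = normalized viability below 100% at a tested concentration; inactive = the rest.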
# Columns and labels:
# [1] = sensitizers of A549 cells to miR-34 induction, primary screen, imaging, A549 dox-inducible miR-34, nuclei and caspase counts (AID 1347080;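 active = compounds whose cell count with miR-34 switched on is under 0.7 times the count with it off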); details: A549 miR-34 inducible, Hoechst nuclei count, 48 h
# [2] = survival rescue of mitochondrial mutant cells in low glucose, primary screen, MELAS cybrids, Rieske KO mouse fibroblasts, CellTiter-Glo (AID 1508586;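 active = mean z-score across replicates of 1.96 or higher in either the MELAS or the Rieske mutant cell line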;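 note: z relative to plate mean and SD of compound and empty wells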)
# [3] = ovarian cancer cell viability with rucaparib, profiling panel, oncology-focused library, rucaparib conditional (AID 1508598); details: patient-derived ovarian cancer cells, CellTiter-Glo viability, 144 h, stronger effect = lower value
# [4] = LFS_MB_P medulloblastoma growth inhibition, cell-based, chromothripsis tumors, cisplatin or BGB combos (AID 1671449; in the data active = inhibition above about 80%;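 note: cells exposed for 96 hours; 0% = vehicle DMSO and 100% = killing by high DMSO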); details: LFS_MB_P medulloblastoma cells
# [5] = HDN33 neuroblastoma growth inhibition, cell-based, chromothripsis tumors, cisplatin or BGB combos (AID 1671450; in the data active = inhibition above about 80%;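 note: cells exposed to compound for four days; 0% = vehicle DMSO and 100% = cell killing by high DMSO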); details: HDN33 neuroblastoma cells, stronger effect = higher value
# [6] = ICB984 medulloblastoma cell growth inhibition, synergistic combos for chromothripsis tumors, cisplatin or BGB combos (AID 1671451; call rule not given here;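 note: cells exposed for 96 hours before readout; 0% = vehicle DMSO and 100% = killing by high DMSO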); details: ICB984 medulloblastoma cells, drug combinations, stronger effect = higher value
# [7] = LFS_MB_1R medulloblastoma cell growth inhibition, synergistic combos for chromothripsis tumors, cisplatin or BGB combos (AID 1671452; in the data active = inhibition above about 80%;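 note: cells exposed for 96 hours before readout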); details: LFS_MB_1R medulloblastoma cells, stronger effect = higher value
# [8] = stronger effect = lower value, cell number ratio, induced over uninduced
# [9] = measured here: relative caspase fold change +Dox/-Dox
# [10] = measured here: total cells with miR-34 induction, stronger effect = lower value
# [11] = measured here: total cells without miR-34 induction
# [12] = MELAS cybrid survival, CellTiter-Glo 48 h, stronger effect = higher value
# [13] = Rieske KO mouse fibroblast survival, CellTiter-Glo 72 h
# [14] = measured here: combination with BGB IC40, at 0.05 µM
structure (smiles),measurement,setting,value
CCOC(=O)C(CCc1ccccc1)NC1CCCN2CCCC(C(=O)O)N2C1=O (configuration not stated),fold change,[1]; [8],0.927 (inactive)
same,fold change,[1]; [9],0.673
same,cell count,[1]; [10],7550
same,cell count,[1]; [11],8150
same,z-score,[2]; [12],-0.275 (inactive)
same,z-score,[2]; [13],-0.0266
CCc1cnn2c(NCc3ccc[n+]([O-])c3)cc(N3CCCCC3CCO)nc12 (configuration not stated),fold change,[1]; [8],1.13 (inactive)
same,fold change,[1]; [9],0.956
same,cell count,[1]; [10],1750
same,cell count,[1]; [11],1550
same,z-score,[2]; [12],1.14 (inactive)
same,z-score,[2]; [13],-3.25
O=C(NCC1(c2nc(-c3ccccc3)cs2)CCOCC1)c1cccc(-c2noc(C(F)(F)F)n2)c1,fold change,[1]; [8],0.836 (inactive)
same,fold change,[1]; [9],0.412
same,cell count,[1]; [10],6620
same,cell count,[1]; [11],7920
same,z-score,[2]; [12],0.0872 (inactive)
same,z-score,[2]; [13],0.109
same,viability,"[3]; at 0.000305 µM, OCI-C5x cells, with rucaparib 10 µM, 100% = cells with rucaparib alone",124% (inactive)
same,viability,"[3]; at 0.000305 µM, OCI-C5x cells, without rucaparib",111% (inactive)
same,viability,"[3]; at 0.000305 µM, OCI-P5x cells, with rucaparib 20 µM, 100% = cells with rucaparib alone",98.3% (active)
same,viability,"[3]; at 0.000305 µM, OCI-P5x cells, without rucaparib",94.3% (active)
same,viability,"[3]; at 0.00122 µM, OCI-C5x cells, with rucaparib 10 µM, 100% = cells with rucaparib alone",128% (inactive)
same,viability,"[3]; at 0.00122 µM, OCI-C5x cells, without rucaparib",113% (inactive)
same,viability,"[3]; at 0.00122 µM, OCI-P5x cells, with rucaparib 20 µM, 100% = cells with rucaparib alone",104% (inactive)
same,viability,"[3]; at 0.00122 µM, OCI-P5x cells, without rucaparib",101% (inactive)
same,viability,"[3]; at 0.00488 µM, OCI-C5x cells, with rucaparib 10 µM, 100% = cells with rucaparib alone",127% (inactive)
same,viability,"[3]; at 0.00488 µM, OCI-C5x cells, without rucaparib",117% (inactive)
same,viability,"[3]; at 0.00488 µM, OCI-P5x cells, with rucaparib 20 µM, 100% = cells with rucaparib alone",95.9% (active)
same,viability,"[3]; at 0.00488 µM, OCI-P5x cells, without rucaparib",97.2% (active)
same,viability,"[3]; at 0.0195 µM, OCI-C5x cells, with rucaparib 10 µM, 100% = cells with rucaparib alone",120% (inactive)
same,viability,"[3]; at 0.0195 µM, OCI-C5x cells, without rucaparib",104% (inactive)
same,viability,"[3]; at 0.0195 µM, OCI-P5x cells, with rucaparib 20 µM, 100% = cells with rucaparib alone",95.5% (active)
same,viability,"[3]; at 0.0195 µM, OCI-P5x cells, without rucaparib",89.1% (active)
same,viability,"[3]; at 0.0781 µM, OCI-C5x cells, with rucaparib 10 µM, 100% = cells with rucaparib alone",109% (inactive)
same,viability,"[3]; at 0.0781 µM, OCI-C5x cells, without rucaparib",106% (inactive)
same,viability,"[3]; at 0.0781 µM, OCI-P5x cells, with rucaparib 20 µM, 100% = cells with rucaparib alone",94% (active)
same,viability,"[3]; at 0.0781 µM, OCI-P5x cells, without rucaparib",94.9% (active)
same,viability,"[3]; at 0.313 µM, OCI-C5x cells, with rucaparib 10 µM, 100% = cells with rucaparib alone",132% (inactive)
same,viability,"[3]; at 0.313 µM, OCI-C5x cells, without rucaparib",102% (inactive)
same,viability,"[3]; at 0.313 µM, OCI-P5x cells, with rucaparib 20 µM, 100% = cells with rucaparib alone",95.8% (active)
same,viability,"[3]; at 0.313 µM, OCI-P5x cells, without rucaparib",90.7% (active)
same,viability,"[3]; at 1.25 µM, OCI-C5x cells, with rucaparib 10 µM, 100% = cells with rucaparib alone",135% (inactive)
same,viability,"[3]; at 1.25 µM, OCI-C5x cells, without rucaparib",117% (inactive)
same,viability,"[3]; at 1.25 µM, OCI-P5x cells, with rucaparib 20 µM, 100% = cells with rucaparib alone",88.1% (active)
same,viability,"[3]; at 1.25 µM, OCI-P5x cells, without rucaparib",89.8% (active)
same,viability,"[3]; at 5 µM, OCI-C5x cells, with rucaparib 10 µM, 100% = cells with rucaparib alone",158% (inactive)
same,viability,"[3]; at 5 µM, OCI-C5x cells, without rucaparib",127% (inactive)
same,viability,"[3]; at 5 µM, OCI-P5x cells, with rucaparib 20 µM, 100% = cells with rucaparib alone",78.7% (active)
same,viability,"[3]; at 5 µM, OCI-P5x cells, without rucaparib",84.2% (active)
same,inhibition,"[4]; at 0.5 µM, stronger effect = higher value",16.1% (inactive) and -6.25% (inactive)
same,inhibition,"[4]; measured here: combination with BGB IC20, at 0.005 µM",1.8% and 4.15%
same,inhibition,"[4]; measured here: combination with BGB IC40, at 0.005 µM",2.63% and 14.3%
same,inhibition,[4]; [14],-10.8% and -1.22%
same,inhibition,"[4]; measured here: combination with cisplatin, at 0.5 µM, stronger effect = higher value",3.22% and -32.3%
same,inhibition,"[4]; measured here: combination with cisplatin, at 5 µM, stronger effect = higher value",-16.9% and -3.34%
same,inhibition,"[5]; BGB combo, at 5 µM",-23% and 15.5%
same,inhibition,[5]; at 0.5 µM,-32.5% (inactive) and 16.4% (inactive)
same,inhibition,"[5]; cisplatin combo, at 5 µM",-16.3% and 0.452%
same,inhibition,"[5]; measured here: with BGB IC20 combination, at 0.5 µM",-30.2% and 18.4%
same,inhibition,"[5]; measured here: with cisplatin IC20 combination, at 0.5 µM",-45.4% and 11.4%
same,inhibition,"[5]; single agent, at 5 µM",-5.15% and 25.1%
same,inhibition,"[6]; BGB IC20 combo, at 0.005 µM",-22.9% and 2.76%
same,inhibition,"[6]; BGB IC40 combo, at 0.005 µM",9.28% and 13%
same,inhibition,"[6]; BGB IC40 combo, at 0.05 µM",-3.89% and 21%
same,inhibition,[6]; at 0.5 µM,-16.1% (inactive) and 2.22% (inactive)
same,inhibition,"[6]; cisplatin combo, at 0.05 µM",-6.8% and 18.1%
same,inhibition,"[6]; cisplatin combo, at 0.5 µM",-20% and 9.29%
same,inhibition,"[6]; cisplatin combo, at 5 µM",-12.6% and -9.9%
same,inhibition,"[6]; measured here: 5 uM single agent, at 5 µM",-22.5% and 19.3%
same,inhibition,[7]; at 0.5 µM,-33% (inactive) and -1.8% (inactive)
same,inhibition,[7]; [14],-32.4% and 10.2%
